Most compounds without a hit are left out; they make up all but 3.8% or so of the library.
ATXN2 expr inh – inhibitors of ATXN2 expression; AID 1745845; 0.72% of 360,000 active; Potency, µM (highest dose often 57 µM), for inactives: top-dose activity change, negative = inhibition, hits mostly inhibitors; HEK-293 ATXN2-luciferase reporter, luminescence, 24 h; further: on the % scale 0 is the no-effect control and ±100 the full control effect; nearly all actives have a fitted effect of over 55% in size
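qHTS (up to 57 uM final) was run with 24 h compound exposure of reporter cells at 37 °C. Each well was multiplexed: SteadyGlo luminescence measured ATXN2-luciferase expression after a fluorogenic Gly-Phe-AFC viability readout (25 uM final).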
ATXN viability – viability counter-screen for ATXN expression inhibitors; AID 651635; 0.49% of 400,000 active; Potency, µM (series often up to 56.7 µM), usual class: cytotoxic; S2 cells (HEK-293 line with an ATXN2-luciferase reporter) viability, CellTiter-Fluor protease fluorescence, 24 h; further: nearly all actives have a fitted effect of over 40% in size
HT1080 IDH1KD tx – kills HT-1080 cells with IDH1 knockdown; 2% of 360,000 active; HT-1080 IDH1 knockdown viability, ATP luminescence, 48 h; Potency, µM (highest dose often 46.1 µM), without a hit: at the highest dose activity, negative = toxicity, actives largely listed as cytotoxic; AID 686971;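 further: 0% = DMSO wells and -100% = cell-free medium wells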
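Assay cells: HT-1080 with IDH1 knockdown, 750 per well, RPMI/5% FBS. Exposure: 48 h at 37 °C following 2 h pre-incubation. Read: CellTiter-Glo luminescence; fitted concentration-response, curve class assigned.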
HT1080-NT tox – kills 2HG-producing HT-1080-NT fibrosarcoma cells. AID 686970. 1.6% of 360,000 active. HT-1080-NT fibrosarcoma viability, CellTiter-Glo ATP luminescence, 48 h. Potency, µM (series often up to 46.1 µM), inactives show top-dose activity, negative = less viability, hits mostly cytotoxic;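 further: NT is the 2HG producing partner of a matched IDH1 knockdown line; 0% = DMSO-treated cells and -100% = media-only wells without cells; nearly all actives have a fitted effect of over 55% in size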
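750 cells/well, RPMI + 5% FBS; 2 h settle, compound pin-transfer, 48 h at 37 degrees C. CellTiter-Glo 10 min RT, luminescence. Normalized to DMSO and media-only wells.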
HepG2 viability – HepG2 cytotoxicity, counter-screen for TGF-b inhibitors. HepG2 CAGA-GFP viability, ATP luminescence, 18 h. Potency, µM (titrated, usually from 46.1 µM), inactives show at the highest dose activity change, negative = cytotoxicity, usual class: cytotoxic. 0.76% of 410,000 active. AID 588856
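HepG2 CAGA-GFP cells (1000/well, DMEM with 1% FBS) received compound, then TGF-beta at 500 pg/mL final, and were incubated 18 hours at 37 degrees C. Viability was read by CellTiter-Glo luminescence. Media-only wells were set as complete cell-killing and DMSO as no toxicity.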
TGFb SMAD3 inh – TGF-b pathway inhibition; HepG2 CAGA-GFP TGF-b/SMAD3 reporter, GFP fluorescence, 18 h; TGF-beta stimulated, 500 pg/mL final; Potency, µM (highest dose often 46.1 µM), for the others: at the top dose activity, negative = inhibition, actives largely listed as inhibitors; 1.2% of 410,000 active; further: on the % scale 0 is the no-effect control and ±100 the full control effect; nearly all actives have a fitted effect of over 65% in size
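GFP signal (ex488/em500-530) from TGF-beta-stimulated HEPG2 CAGA-GFP cells, 500 pg/mL final, 18 h at 37 degrees C in DMEM plus 1% FBS, normalized to unstimulated and DMSO-stimulated controls.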
The depositor's hits bear a star; i = inactive; ? = inconclusive; . = not tested or not shown; ! = a repeat was not active; [ ] = another dose, or the depositor's remark. The call rests on the fitted dose curve; in most records, active means well fitted curve in the direction sought with a large enough effect; inconclusive means small, poorly fitted or top-dose-only effect, or another doubt; inactive means no such curve, though single readings can be large; an effect the other way counts as inactive or inconclusive. Potency means the concentration at half of the fitted maximal effect.

SMILES	ATXN2 expr inh	ATXN viability	HT1080 IDH1KD tx	HT1080-NT tox	HepG2 viability	TGFb SMAD3 inh
COc1ccc2c(c1O)-c1c(OC)c(OC)cc3c1[C@H](C2)N(C)CC3	-1%	i	17%	?	-16%	-8%
C[C@@H]1CNC(=O)c2c(C(=O)Nc3cccc(Cl)c3)ncn21	-12%	?	-20%	-20%	-8%	?
NC(Cc1ccc(Cl)cc1)c1csc(Nc2ncccn2)n1 (centres undefined)	?	?	5.8µM*	18µM*	-43%	?
Clc1ccc2c(c1)C(OC1CN3CCC1CC3)c1ccccc1CS2 (centres undefined)	?	.	?	-25%	-111%	?
CCN(CC)C(=O)c1ccc(NC(=O)c2cccc(C(F)(F)F)c2)cc1	-11%	i	11%	2%	-13%	-13%
Cc1ccc(S(=O)(=O)c2nc(-c3ccccc3Cl)oc2N(C)C2CCN(C)CC2)cc1	-33%	?	?	?	11µM*	?
CCc1ccc(N2C(=O)NC(=O)C(CCc3ccncc3)(CCc3ccncc3)C2=O)cc1	-3%	i	10%	4%	5%	-6%
CC[C@H](C)[C@@H](C(=O)N1CCCC1c1nccs1)N(C)C(=O)[C@H](CC(C)C)N(C)C(=O)[C@H](Cc1ccc(OC)cc1)N(C)C(=O)/C=C(\C)OC (some centres undefined)	-31%	?	-6%	-4%	-22%	?
O=C1NC(=O)N(Cc2ccccc2)C(=O)/C1=C\C=C\c1ccco1	.	i	3.7µM*	?	-15%	10µM*
CCCCCN=C(N)N/N=C/c1c[nH]c2ccc(OC)cc12	5.6µM*!	18µM*	5.8µM*	2.9µM*	16µM*	?
Cc1ccc2oc(=O)n(CCNC(=O)Nc3ccccc3C)c2c1	-16%	i	.	.	-43%	-20%
O=[N+]([O-])c1ccc(O)c([N+](=O)[O-])c1	6%	i	-24%	-19%	10%	26%
Cc1cc(-c2nc3ncccc3o2)ccc1NC(=O)c1ccccc1Br	24%	?	.	.	4%	1%
O=C(COc1ccc(Cl)cc1)N(c1ccccc1Cl)C1CN2CCC1CC2 (centres undefined)	-24%	i	16µM*	?	-20%	?
COc1ccc(NC(=O)N2CCN(c3nc(-c4cccc(OC)c4)cs3)CC2)cc1	22µM*	?	?	-10%	-26%	-8%
O=c1[nH]c2ccccc2n1C1CCN(C(CCc2ccccc2)c2nnnn2Cc2ccccc2)CC1 (centres undefined)	8.9µM*	8.9µM*	6.5µM*	7.3µM*	-91%	?
O=C(CN1CCN(S(=O)(=O)c2cc(Br)ccc2Br)CC1)NCc1ccccc1Cl	-3%	i	-25%	-9%	-20%	?
COc1ccc(NC(=O)C(Cc2ccccc2)NS(=O)(=O)c2ccc3c(c2)oc(=O)n3C)c(OC)c1 (centres undefined)	5%	i	.	.	1%	0%
O=C(NCCCl)Nc1ccccc1NS(=O)(=O)c1cccs1	0%	?	4%	8%	-14%	?
CCc1ccc(-c2nc(CN3CCCC(C(=O)NCc4ccc(C)cc4)C3)c(C)o2)cc1 (centres undefined)	3%	i	.	.	-14%	?
Cc1ccc(-n2nc3c(N4CCC(C(=O)NCCc5ccccc5)CC4)nnc(C)c3c2C)cc1	-21%	i	.	.	-27%	?
Cc1ccc2c(Cl)cc(Cl)c(O)c2n1	7.1µM*!	?	8.2µM*	-24%	-30%	13µM*
CN1C(=O)/C(=C/c2ccc(Cl)s2)C(=O)NC1=S	?	16µM*	?	?	-20%	-14%
COc1ccc(NP(=O)(Oc2ccc(Cl)cc2)Oc2ccc(Cl)cc2)cc1OC	-22%	i	?	?	-47%	20µM*
C[C@H]1CNC(=O)c2c(C(=O)Nc3cccc(Cl)c3)ncn21	5%	i	-7%	-16%	31%	-8%
SMILES	ATXN2 expr inh	ATXN viability	HT1080 IDH1KD tx	HT1080-NT tox	HepG2 viability	TGFb SMAD3 inh
COc1ccc(-n2nnnc2C(c2cc3ccccc3o2)N2CCC(n3c(=O)[nH]c4ccccc43)CC2)cc1 (centres undefined)	7.9µM*	7.9µM*	?	?	-28%	?
CN1CC[C@@]2(C)c3cc(O)ccc3N(C)[C@@H]12	-22%	14µM*	?	23µM*	18µM*!	?
CC(=O)O[C@@]12CO[C@@H]1C[C@H](O)[C@@]1(C)C(=O)[C@H](O)C3=C(C)[C@@H](OC(=O)[C@H](O)[C@@H](NC(=O)c4ccccc4)c4ccccc4)C[C@@](O)([C@@H](OC(=O)c4ccccc4)C12)C3(C)C (some centres undefined)	-13%	i	?	0.0073µM*	-15%	-28%
CC(=O)O[C@@H]1/C=C/[C@](C)(O)C[C@@H](C)C/C=C/[C@H]2[C@H](O)C(C)=C(C)[C@H]3[C@H](Cc4ccccc4)NC(=O)[C@@]123	2%	i	?	2.6µM*	-36%	7%
Cn1c(=O)oc2cc(S(=O)(=O)N3CCCC(C(=O)N4CCN(c5ccc(Cl)cc5)CC4)C3)ccc21 (centres undefined)	-29%	i	.	.	-1%	?
CCN(CC)Cc1nccn1-c1ccc([N+](=O)[O-])cc1C(=O)c1ccccc1Cl	-13%	?	.	.	.	.
Cc1ccc(Cn2nc(C)c(C=O)c2Cl)cc1	13%	?	-7%	-3%	3%	-23%
Cc1occc1C(=O)Nc1cccc(-c2nc(CNC(=O)c3cccc(C#CC(C)(C)O)c3)c(C)o2)c1	.	32µM*	.	.	.	.
O=C(c1ccccc1)C(CN1CCCC1)c1ccccc1 (centres undefined)	?	.	13µM*	21µM*	5.6µM*	?
NS(=O)(=O)c1ccc(N=Cc2c(O)n(C3CCCCC3)c(=O)n(C3CCCCC3)c2=O)cc1	?	.	?	?	-111%	16µM*
C[C@H]1COC2=C1C(=O)C(=O)c1c2ccc2c1CCCC2(C)C	3%	?	-28%	?	10µM*	4.5µM*
COc1ccc2nc(NC(=O)c3nc(S(=O)(=O)Cc4cccc(C)c4)ncc3Cl)sc2c1	.	.	.	.	-97%	?
CCOC(=O)C(C(=O)OCC)C(Nc1ccc(Br)cc1)c1ccccc1 (centres undefined)	-25%	i	13µM*	?	11µM*	?
O=C1NC(=O)N(c2ccccc2)C(=O)/C1=C/C=C/c1ccco1	.	18µM*	?	18µM*	-98%	?
O=c1[nH]c2ccccc2n1C1CCN(C(c2cc3ccccc3o2)c2nnnn2-c2ccc3c(c2)OCCO3)CC1 (centres undefined)	13µM*	?	18µM*	?	-15%	-21%
COc1ccc(CCNc2nccn(-c3ccc(C)c(C)c3)c2=O)cc1OC	0%	?	.	.	-21%	?
C=C1C(=O)[C@@]23C[C@H]4[C@@H]5[C@@]6(C)CCC[C@@]57[C@@H]2[C@@H](O)[C@@H]1C[C@H]3[C@H]7N4C6	?	7.9µM*	?	?	-48%	13µM*
O=c1c2ccccc2nc(-c2ccccc2)n1-n1cccc1	-1%	i	2%	7%	-3%	-10%
C[C@]12CC[C@H]3[C@@H](CC[C@@]45O[C@H]4C(O)=C(C#N)C[C@]35C)[C@H]1CC[C@H]2O	-6%	i	.	.	.	.

Source: PubChem BioAssay
